# Screens deposited in PubChem BioAssay by Johns Hopkins Ion Channel Center.
# The list is not random: actives were taken first. Their share in the collection is about 2.3%.
# ANO1 activ: TMEM16A chloride channel activators or potentiators, primary screen, cell-based, HTS | Anoctamin-1 (Mus musculus), Q8BHY3 | HEK293 TMEM16A/YFP-H148Q/I152L, iodide quench fluorescence; stronger effect = lower value | B-score at 10 µM | 340,000 tested, 0.3% active | AID 623877, 2012;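 active = fluorescence-ratio B-score plate-corrected deviation score at least 3 library SD below zero, with starting fluorescence score within 5 deviations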;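 also: channel opened by trigger with iodide after compound preincubation; score built on the fluorescence ratio of max minus min over baseline; more negative score means more quench and so TMEM16A activation or potentiation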
# CHT PAM: CHT positive allosteric modulators, primary screen, cell-based, membrane potential dye, choline EC20; 310,000 tested, 0.49% active; B-score at 10 µM; High affinity choline transporter 1 (Homo sapiens), Q9GZV3; CHT-expressing cells; stronger effect = higher value; LV-AA mutant CHT in HEK293 cells;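 active = initial fluorescence not abnormally high and integrated response B-score, plate-corrected, over 3 SD above library mean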
# CHT inh: inhibitors of human choline transporter CHT | High affinity choline transporter 1 (Homo sapiens), Q9GZV3 | CHT-expressing cells, membrane potential dye, choline response; stronger effect = lower value | B-score at 10 µM | 310,000 tested, 0.86% active;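 active = B-score over 3 SD under the library average, and starting fluorescence ratio not unusually high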;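 also: choline stimulus applied at its EC90 after an EC20 pre-addition; B-score computed on integrated fluorescence ratio after choline addition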
# TMEM16A inh: TMEM16A chloride channel inhibitors, primary screen, cell-based, HTS; HEK293 TMEM16A/YFP iodide influx fluorescence, ionomycin; normalized B-score (activity score, 25-100; higher = stronger inhibition) at 10 µM; 310,000 tested, 1.2% active; AID 588511, 2011;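 active = ratio plate-corrected score three or more library SD toward inhibition, starting fluorescence score within five deviations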;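 also: score derived from kinetic fluorescence span divided by baseline fluorescence per well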
# CHT act confirm: CHT activators, confirmation, cell-based, membrane potential dye, duplicate; shares compounds with CHT PAM; CHT-expressing cells, membrane potential dye fluorescence (FDSS); % of choline EC20–EC90 response window; HEK293 expressing CHT LV-AA mutant; choline added at its EC20; activation, % at 10 µM; 2,500 tested, 91% active; AID 504833, 2011;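 active = primary screen active, with duplicate mean activation above negative control mean plus 3 SD, cut at about 11% in these data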
# HEK293 MP dye: membrane potential response in parental HEK293 cells, counter-screen for CHT activator project, cell-based, membrane potential dye; shares compounds with CHT PAM; membrane potential dye fluorescence (FDSS); measured after EC20 choline addition; ratio readout change at 10 µM, hits read low; 2,500 tested, 62% active; AID 623908, 2012;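 active = duplicate-averaged ratio beyond 3 SD from buffer wells, up or down, though filed actives are nearly all decreases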
# Numbers without * were called inactive; i = inactive; · = not tested or not shown.
SMILES,ANO1 activ,CHT PAM,CHT inh,TMEM16A inh,CHT act confirm,HEK293 MP dye
CCOc1ccc(NC(=O)Cn2nnc(C(=O)NCc3cccs3)c2N)cc1,i,i,i,i,·,·
CC(C)Oc1ccc(Cl)cc1Nc1nc(NCCO)nc(N2CCCC2)n1,i,i,i,i,·,·
CCOc1ccccc1/C=C/C(=O)N1CCN(C(=O)c2ccco2)CC1,i,·,·,·,·,·
COc1ccccc1CN(Cc1cc2c(C)ccc(C)c2[nH]c1=O)Cc1nnnn1Cc1ccco1,i,6.4*,i,i,17*,i
CSc1cccc(NC(=O)CN(C2CCCCC2)S(C)(=O)=O)c1,i,8.9*,i,i,42*,i
COC(=O)c1[nH]nc(-c2ccccc2)c1-c1ccccc1,i,i,i,i,·,·
CCN(CC)CCN(Cc1cc2ccc(C)c(C)c2[nH]c1=O)C(=S)NCc1ccco1,i,i,i,i,16*,-25*
Cc1ccc(-c2cc(C(=O)N3N=C(C(F)F)CC3(O)C(F)F)c3ccccc3n2)cc1C (stereo unspecified),i,i,i,i,·,·
O=c1c2ccccc2sc2c(CO)ccc(NCCN3CCCCC3)c12,i,·,·,·,·,·
O=C(Cn1c(-c2ccccc2)c[n+]2ccsc12)c1ccc([N+](=O)[O-])cc1,i,8.6*,i,i,66*,-61*
COc1ccccc1OCc1ccc(C(=O)NCc2cccnc2)o1,i,i,i,i,·,·
O=C(/C=C/c1ccc(Cl)cc1)NC(=S)NN1CCCCC1c1cccnc1 (stereo unspecified),·,i,i,i,·,·
NC(N)=N/N=C/c1ccc(OCc2ccccc2Cl)cc1,i,i,i,i,·,·
CCCN(CCC)C(=O)Cn1c(=O)c2sccc2n2c(=S)sc(-c3ccccc3)c12,i,i,i,i,·,·
COc1ccccc1C(C(C(=O)c1ccccc1)N1CCOCC1)N1CCOCC1 (stereo unspecified),i,·,·,·,·,·
CN(C)c1cc(NC(=O)CNC(C)(C)C)c2ccccc2n1,i,i,i,i,26*,-55*
Cc1ccc([N+](=O)[O-])c(C(=O)N/N=C/c2cccnc2)c1,i,i,i,i,61*,-41*
CCCS(=O)(=O)N1CCC(C(=O)NCc2ccc3c(c2)OCO3)CC1,i,i,i,i,·,·
O=C(NCCc1ccc(F)cc1)c1cc([N+](=O)[O-])ccc1N1CCOCC1,i,i,i,i,2,i
Cc1ccc(C2=NN(C(=O)CCl)C(c3ccco3)C2)o1 (stereo unspecified),i,·,·,·,·,·
O=C(NCCCN1CCOCC1)c1sc2ccccc2c1Cl,i,i,i,i,·,·
Cc1cc(OC(C)C(=O)NCCCN2CCOCC2)c2c(C)c(C)c(=O)oc2c1 (stereo unspecified),i,6.4*,i,i,62*,-48*
O=C(CN1CCCCC1)Nc1ccc(S(=O)(=O)c2ccc(NC(=O)CN3CCCCC3)cc2)cc1,i,·,·,·,·,·
CCCN(CC(=O)Nc1ccc(F)c(F)c1F)C(=O)Cc1ccc(OC)c(S(=O)(=O)N2CCOCC2)c1,i,·,·,·,·,·
COC(=O)c1c(C)oc(C)c1S(=O)(=O)N1CCCC1,i,i,i,i,·,·
SMILES,ANO1 activ,CHT PAM,CHT inh,TMEM16A inh,CHT act confirm,HEK293 MP dye
COC1=C(Nc2ccc(O)cc2)C(=O)c2ccccc2C1=O,i,i,i,i,29*,-78*
Cc1cc(NCCCN2CCOCC2)n2ncc(-c3ccccc3)c2n1,i,i,i,i,·,·
O=C(Nc1ccccc1C(=O)NCCN1CCOCC1)c1cccc([N+](=O)[O-])c1,i,i,i,i,58*,-57*
CCOc1ccc(C(=O)Nc2cc(C)on2)cc1OCC,i,i,i,i,46*,-35*
COc1ccccc1-c1noc(-c2ccccc2C(=O)Nc2cccnc2)n1,i,i,i,i,·,·
CC1=C(CCN2CCN(C(C)C)C(CCO)C2)C(C)(C)CCC1 (stereo unspecified),i,i,i,i,·,·
NCCCCCC(=O)Nc1ccncc1,i,i,i,i,18*,-35*
O=C1N(Cc2cccc(Cl)c2)C[C@@H]2C[C@@H](c3cccn3-c3ccccn3)N3CCC[C@@]123,i,7.1*,i,i,53*,i
Cn1c(-c2cccs2)[n+](C)c2ccccc21,i,9.8*,i,i,62*,-56*
Cc1nnc(NCCc2ccccc2)c2ccccc12,i,7.2*,i,i,39*,-49*
CCOc1cc(CNCCSc2nnnn2C)cc(Br)c1OCc1ccccc1,i,7*,i,i,15*,i
Cc1ccccc1CC(=O)c1ccc(O)c(C)c1O,i,i,i,i,·,·
COC(=O)c1sc(NC(=O)C(C)c2ccccc2)nc1C (stereo unspecified),i,6.7*,i,i,30*,i
CCCNC(=S)N1CCC(C(=O)c2ccc(OC)cc2)CC1,i,6.7*,i,i,-20,i
Clc1ccc(COn2c(-c3ccccc3)nc3ccccc32)cc1,i,6.5*,i,i,26*,i
CCCCN(CCCC)CCNC(=O)CSCc1ccc(C)cc1,i,i,i,i,35*,i
C[C@@]12C(=O)N(CC3CCCO3)CC(=O)N1[C@H]1c3ccccc3OC[C@@H]1[C@@H]2c1ccccc1 (stereo partly specified),i,·,·,·,·,·
CCCc1nc2c(C)cc(C)cc2c(N)c1CC,i,7.1*,i,i,44*,-38*
Cc1cc(C)n2ncc(C(=O)NCc3cccnc3)c2n1,i,i,i,i,42*,-38*
CN1C(=O)C(O)(C2COC(C)(C)CC2=O)c2ccccc21 (stereo unspecified),i,i,i,i,·,·
O=C(COC(=O)c1cc[n+]([O-])cc1)Nc1ccc(Cl)cc1[N+](=O)[O-],i,i,i,i,20*,-44*
Cc1nn(-c2ccccc2)c(C)c1NC(=O)COc1ccc([N+](=O)[O-])cc1,i,i,i,i,·,·
Cc1ccc(Nc2cc(C)nc3ccc(C)cc23)cc1,i,i,i,i,·,·
Cc1ccc(OCCC(=O)OCC(=O)Nc2ccc(C)cc2Cl)cc1,i,i,i,i,·,·
N#C/C(=C\c1ccc(OCc2ccccc2)cc1)C(N)=O,i,i,i,i,·,·
